Screening results: PubChem, The Scripps Research Institute Molecular Screening Center
rCAG RNA binder – binds r(CAG) RNA repeats | r(CAG) RNA repeat, TO-PRO-1 dye displacement fluorescence | inhibition, % at 3 µM | 370,000 tested, 1.3% active | AID 651821;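 active = inhibition above the plate cutoff, the mean of all test compounds on that plate plus 3 SD, cut at about 35% in these data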;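 also: 0% = DMSO alone and 100% = 100 µM mitoxantrone as full dye displacement; higher means more dye released from RNA so lower well fluorescence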
ABHD5 PLIN5 PPI – ABHD5-PLIN5 protein interaction inhibition; Q00G26+Q8WTS1; Split G. princeps luciferase complementation, luminescence, 4 h; inhibition, % at 4 µM; 360,000 tested, 0.78% active;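 active = inhibition above the mean inhibition across every tested compound plus 3 SD, cut at about 22% in these data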;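 also: 0% = DMSO only wells and the 100% control is not disclosed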
TLR4 MyD88 comp – TLR4-MyD88 interaction inhibition in cells | O00206+Q99836 | inhibition, % at 8.4 µM | HeLa CL3-4 TLR4/MyD88 BLA complementation, FRET ratio | 200,000 tested, 0.18% active; in the data active = inhibition above about 25%;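 also: 0% = vehicle and 100% = reference inhibitor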
NOD2 RIPK2 PPI – blocks binding of human NOD2 to RIPK2; 360,000 tested, 0.38% active; CHO BLA complementation NOD2-RIPK2, CCF4 ratio; inhibition, % at 4.98 µM; O43353; AID 624267; in the data active = inhibition above about 21%;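 also: 0% = vehicle only and 100% = reference blocker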
PRMT1 FP inh – blocks human protein arginine methyltransferase 1 | Q99873 | recombinant PRMT1, activity-based probe fluorescence polarization | inhibition, % at 2.79 µM | 370,000 tested, 1.3% active;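 active = inhibition above about 21% made by adding two undisclosed values, limit read from the data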
Target sequence (Q99873 whole entry, looked up): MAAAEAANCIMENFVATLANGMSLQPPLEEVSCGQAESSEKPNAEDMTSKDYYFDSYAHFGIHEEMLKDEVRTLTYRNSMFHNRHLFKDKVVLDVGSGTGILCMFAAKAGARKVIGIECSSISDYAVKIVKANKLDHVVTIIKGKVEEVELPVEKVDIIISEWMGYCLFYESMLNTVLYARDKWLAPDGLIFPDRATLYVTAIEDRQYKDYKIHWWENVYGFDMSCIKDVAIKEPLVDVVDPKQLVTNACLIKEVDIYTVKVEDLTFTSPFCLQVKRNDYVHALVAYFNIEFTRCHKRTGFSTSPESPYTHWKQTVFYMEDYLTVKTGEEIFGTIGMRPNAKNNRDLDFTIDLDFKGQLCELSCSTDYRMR
TLR9-MyD88 block – TLR9-MyD88 interaction inhibition | CHO BLA complementation TLR9-MyD88, CCF4 FRET ratio | inhibition, % at 4.98 µM | 340,000 tested, 0.21% active | AID 504734;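 active = inhibition above the mean over all tested compounds plus 3 SD, cut at about 21% in these data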;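 also: 0% = DMSO only wells and 100% = clavulanate BLA inhibitor control wells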
ABHD5 PLIN5 conf – confirmation of human ABHD5-PLIN5 interaction inhibitors | shares compounds with ABHD5 PLIN5 PPI | biochemical ABHD5-PLIN5 interaction, luminescence | inhibition, % at 4 µM | 2,200 tested, 67% active | AID 651612; in the data active = inhibition above about 23%;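 also: 0% = DMSO vehicle wells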
HNF4 counter – active in HNF4 split-luciferase counter-screen for ABHD5-PLIN5 inhibitors. shares compounds with ABHD5 PLIN5 PPI. HNF4 dimerization, luminescence, biochemical. inhibition, % at 4 µM. 2,200 tested, 77% active. AID 651674;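 active = mean inhibition across replicate wells exceeding the computed hit threshold, cut at about 13% in these data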;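 also: light from luciferase halves that rejoin when HNF4 fusion proteins dimerize; 0% = DMSO only wells and the 100% control is not given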
NOD2 RIPK2 conf – confirmation of human NOD2-RIPK2 interaction inhibitors. shares compounds with NOD2 RIPK2 PPI. CHO cells, NOD2-RIPK2 BLA complementation, CCF4 FRET. inhibition, % at 4.98 µM. 1,200 tested, 70% active. AID 624370;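 active = mean inhibition across replicates above a set limit taken from the earlier primary screen, cut at about 21% in these data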;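 also: 0% = DMSO-only wells and the high end = clavulanate BLA-blocked wells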
NOD2 BLA counter – hits BLA reporter in NOD2-RIPK2 inhibitor counterscreen; shares compounds with NOD2 RIPK2 PPI; 1,200 tested, 57% active; inhibition, % at 4.98 µM; CHO BLA reporter, CCF4 FRET ratio;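 active = mean inhibition above the low-control mean inhibition plus three low-control SD, cut at about 11% in these data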;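 also: 0% = DMSO only wells and 100% = clavulanate high control wells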
PRMT1 confirm – PRMT1 (human) inhibition, FP confirmation. inhibition, % at 2.79 µM. shares compounds with PRMT1 FP inh. AID 687036. recombinant His-PRMT1, activity-based probe fluorescence polarization. 3,300 tested, 42% active;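 active = mean inhibition across replicates above the hit cutoff derived for the earlier primary screen, cut at about 22% in these data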
* = called active by the depositor; nt = no result shown. Most compounds without a hit are left out; they make up all but 3.3% or so of the library.

SMILES	rCAG RNA binder	ABHD5 PLIN5 PPI	TLR4 MyD88 comp	NOD2 RIPK2 PPI	PRMT1 FP inh	TLR9-MyD88 block	ABHD5 PLIN5 conf	HNF4 counter	PRMT1 confirm	others
CCS(=O)(=O)N1CCc2nc(-c3ccccc3)sc2C1	-1	3	nt	-10	-2	-6	nt	nt	nt
O=c1c2cc(N3CCOCC3)ccc2[nH]c(=S)n1Cc1ccco1	15	25*	nt	2	32*	2	43*	77*	65*
Fc1cccc(Cc2c(-c3ccco3)nc3c4ccccc4ccn23)c1	13	26*	nt	4	30*	nt	13	23*	10
CCOC(=O)CNc1nnc(SCC(=O)OCC)[nH]c1=O	6	26*	-12	-3	59*	-9	41*	83*	54*
O=C(N/N=C/c1cc([N+](=O)[O-])ccc1O)C12CC3CC(CC(C3)C1)C2	0	-4	-2	0	2	0	nt	nt	nt
Oc1c(CN2CCOCC2)cc(CN2CCOCC2)c(O)c1CN1CCOCC1	11	55*	nt	-4	72*	-4	79*	108*	77*
CCN(C[C@H]1N[C@@](Cc2ccccc2)(C(=O)OC)[C@H]2C(=O)N(C)C(=O)[C@@H]12)C(=O)NC(C)C	3	0	nt	-15	1	-3	nt	nt	nt
O=C(NC1CCCCC1)C(c1cccc2ccccc12)n1c(=O)c(-c2ccco2)nc2ccccc21 (centres undefined)	35*	87*	nt	14	29*	nt	85*	9	19
Cc1ccc(/C=C/C(=O)NCC2COc3ccccc3O2)o1 (centres undefined)	7	24*	-6	1	34*	-1	49*	63*	30*
COC(=O)c1ccc(CCc2cc(O)c(Br)cc2O)cc1	6	93*	nt	-2	103*	-6	21	48*	72*
COc1ccccc1CNC(=O)COC(=O)c1nccnc1N	5	-4	nt	-12	3	-3	nt	nt	nt
O=C1OC(c2ccc(Cl)cc2)=N/C1=C\C=C\c1ccco1	11	53*	6	-2	39*	-4	18	17*	3
CCNC(=S)NNC(=O)c1cc(-c2ccccc2C)nc2ccccc12	nt	-7	5	14	nt	-4	nt	nt	nt
CN1C[C@@H]2[C@@H]3C(=O)N(C)C(=O)[C@@H]3[C@](C)(C1=O)N2C(=O)c1ccc(C(F)(F)F)cc1	0	5	nt	-8	0	-6	nt	nt	nt
Cc1cc(C)c(C#N)c(N2CCN(Cc3ccc4c(c3)OCO4)CC2)n1	-2	0	5	9	4	-5	nt	nt	nt
COc1cc(CN2CCCC(C(=O)c3ccc4c5c(cccc35)CC4)C2)cc(OC)c1O (centres undefined)	2	29*	10	-2	28*	1	15	40*	8
O=C(CCC(=O)Nc1ccccc1)NNC(=O)CCc1ccccc1	-1	-2	-1	-1	-1	5	nt	nt	nt
CCCCN1C(=O)C(CC(=O)NCCCN(C)C)CC(C(=O)N2CCOCC2)=C1C (centres undefined)	1	-1	nt	-14	-6	3	nt	nt	nt
CCOc1cc(/C=C2\C(=O)N(Cc3ccc(C)cc3)C(C)=C2C(=O)OC)ccc1O	18	23*	-11	12	41*	0	50*	39*	6
Cc1ccc(-c2cnc(-c3ccccc3C(=O)O)o2)cc1	10	-3	nt	-1	-3	-7	nt	nt	nt
CCOC(=O)C1CCN(C(=O)c2cc3c(-c4ccc(OC)c(OC)c4)nn(C)c3s2)CC1	nt	3	9	-11	nt	13	nt	nt	nt
Oc1ccc(-c2ccccc2F)c2cccnc12	nt	nt	nt	nt	-1	nt	nt	nt	nt
C=CCNc1oc(-c2cccc(F)c2)nc1C#N	3	10	nt	-3	7	2	nt	nt	nt
O=C1c2cccc3c(O)ccc(c23)C(=O)N1Cc1ccco1	-77	45*	20	15	158*	9	24*	53*	169*
COc1ccc(NC(=O)CSc2c3c(nc4ccccc24)CCCC3)c(OC)c1	1	25*	-11	5	26*	-9	29*	44*	26*
SMILES	rCAG RNA binder	ABHD5 PLIN5 PPI	TLR4 MyD88 comp	NOD2 RIPK2 PPI	PRMT1 FP inh	TLR9-MyD88 block	ABHD5 PLIN5 conf	HNF4 counter	PRMT1 confirm	others
COc1ccc(/C=C2/CCC(CN3CCOCC3)C2=O)cc1 (centres undefined)	7	69*	nt	34*	53*	-6	100*	107*	61*	NOD2 RIPK2 conf=92*;NOD2 BLA counter=18*
O=C(NCc1ccccn1)C1CCN(C2CCN(Cc3cccc(F)c3)CC2)CC1	1	-1	nt	9	1	-12	nt	nt	nt
O=S(=O)(C/C(=C/CO)S(=O)(=O)c1ccccc1)c1ccccc1	1	65*	10	19	29*	2	95*	92*	7
CC(C)OC(=O)CN1C(=O)S/C(=C/c2ccc(N3CCCCC3)o2)C1=O	13	34*	2	9	16	-3	61*	102*	nt
COc1cccc(C(C(=O)NC2CCCC2)N(C(=O)c2ccco2)c2ccc(-n3cnnn3)c(C)c2)c1OC (centres undefined)	-5	-5	-8	-3	-1	0	nt	nt	nt
COc1ccc(S(=O)(=O)N(C(=O)C(C)C)c2ccc3oc(=O)sc3c2)cc1	29	32*	-1	-5	68*	-6	-71	39*	39*
CCOC(=O)Nc1ccc(Oc2ccccc2)cc1	-2	0	6	0	-4	-8	nt	nt	nt
O=C(CCN1CCc2ccccc2C(c2ccccc2)C1)c1ccc2c(c1)OCCO2 (centres undefined)	2	26*	0	11	38*	4	23*	86*	20
CC1(C(=O)NCc2ccccc2)CSCC(=O)N1Cc1cccc(C(F)(F)F)c1 (centres undefined)	2	9	nt	-2	0	nt	nt	nt	nt
CCn1c(C)c(CS(=O)(=O)c2ccccc2)[nH]c1=O	-2	34*	-10	6	69*	-12	57*	77*	73*
